According to the supplement of paper PMC11732987, “Enantioselective OTUD7B fragment discovery through chemoproteomics screening and high-throughput optimisation” (Communications Chemistry, 2025):

Key:
Experiment in all cases: log2 ratio of Biotin-Ahx-Ub-VS probe labelling (fragment/DMSO); higher = less target engagement (more negative = stronger competition), active = hit call of the paper (q ≤ 0.05, log2 ratio ≤ -1)
Settings in all cases: compound concentration: 200 uM; treatment time: 3 h
ALG13 = biological target: T1, ALG13 (UniProt Q9NP73)
T1 sequence (whole entry): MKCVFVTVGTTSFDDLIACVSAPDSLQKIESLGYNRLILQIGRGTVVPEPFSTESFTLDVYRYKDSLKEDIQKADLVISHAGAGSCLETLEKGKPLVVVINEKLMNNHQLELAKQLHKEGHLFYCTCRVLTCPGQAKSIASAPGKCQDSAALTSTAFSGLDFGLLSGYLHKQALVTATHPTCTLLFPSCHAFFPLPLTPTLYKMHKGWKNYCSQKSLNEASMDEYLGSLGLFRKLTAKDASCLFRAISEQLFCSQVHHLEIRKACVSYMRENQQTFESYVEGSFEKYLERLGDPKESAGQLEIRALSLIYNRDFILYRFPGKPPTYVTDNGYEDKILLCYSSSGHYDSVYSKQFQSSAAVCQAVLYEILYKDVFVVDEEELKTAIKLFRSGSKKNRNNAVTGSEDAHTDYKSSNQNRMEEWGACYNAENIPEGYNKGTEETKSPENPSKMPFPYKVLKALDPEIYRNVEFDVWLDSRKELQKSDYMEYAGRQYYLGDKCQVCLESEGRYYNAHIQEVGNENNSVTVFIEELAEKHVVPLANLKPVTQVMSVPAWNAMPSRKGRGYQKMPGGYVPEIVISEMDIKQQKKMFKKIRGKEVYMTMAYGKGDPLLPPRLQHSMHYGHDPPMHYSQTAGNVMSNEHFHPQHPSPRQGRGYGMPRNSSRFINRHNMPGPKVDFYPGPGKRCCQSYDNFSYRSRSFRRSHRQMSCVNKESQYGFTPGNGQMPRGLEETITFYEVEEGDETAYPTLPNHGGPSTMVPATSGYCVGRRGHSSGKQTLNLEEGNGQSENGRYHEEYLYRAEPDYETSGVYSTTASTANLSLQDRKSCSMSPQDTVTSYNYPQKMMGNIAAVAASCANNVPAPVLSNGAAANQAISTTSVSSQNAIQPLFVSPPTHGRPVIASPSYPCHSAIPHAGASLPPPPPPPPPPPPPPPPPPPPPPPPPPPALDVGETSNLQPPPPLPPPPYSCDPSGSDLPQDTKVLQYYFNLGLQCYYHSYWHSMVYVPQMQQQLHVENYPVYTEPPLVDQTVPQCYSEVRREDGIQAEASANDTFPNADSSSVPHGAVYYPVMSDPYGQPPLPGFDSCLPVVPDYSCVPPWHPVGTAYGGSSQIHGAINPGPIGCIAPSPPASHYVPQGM
Outline: (§1)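 HEK293T lysate, 495 µg per sample in Tris/CHAPS/IGEPAL buffer with protease inhibitors, was treated in triplicate with fragment at 200 µM or vehicle for 3 h and then with Biotin-Ahx-Ub-VS at 0.5 µM final for 1 h. Labelled DUBs were NeutrAvidin-enriched, digested with LysC and trypsin, and run by diaPASEF LC-MS/MS. Spectronaut label-free quantities were global-median-normalised, and values are average log2 fragment/vehicle ratios by unpaired t-test on proteins with ≥2 unique peptides.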

ATXN3 = ATXN3 (UniProt P54252)
Chain of ATXN3 (P54252 whole entry): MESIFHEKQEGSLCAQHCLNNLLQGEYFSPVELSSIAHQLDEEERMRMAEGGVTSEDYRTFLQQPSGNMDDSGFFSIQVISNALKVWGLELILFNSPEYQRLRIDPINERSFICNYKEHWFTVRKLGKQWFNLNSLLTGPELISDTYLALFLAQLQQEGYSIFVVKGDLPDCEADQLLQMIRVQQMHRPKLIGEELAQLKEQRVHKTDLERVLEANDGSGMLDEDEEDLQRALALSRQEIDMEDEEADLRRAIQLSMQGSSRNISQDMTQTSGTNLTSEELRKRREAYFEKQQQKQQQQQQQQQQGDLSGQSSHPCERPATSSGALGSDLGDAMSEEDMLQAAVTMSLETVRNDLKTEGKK
Outline: as §1

BAP1 = biological target: T2, BAP1 (UniProt Q92560)
T2 sequence (whole entry): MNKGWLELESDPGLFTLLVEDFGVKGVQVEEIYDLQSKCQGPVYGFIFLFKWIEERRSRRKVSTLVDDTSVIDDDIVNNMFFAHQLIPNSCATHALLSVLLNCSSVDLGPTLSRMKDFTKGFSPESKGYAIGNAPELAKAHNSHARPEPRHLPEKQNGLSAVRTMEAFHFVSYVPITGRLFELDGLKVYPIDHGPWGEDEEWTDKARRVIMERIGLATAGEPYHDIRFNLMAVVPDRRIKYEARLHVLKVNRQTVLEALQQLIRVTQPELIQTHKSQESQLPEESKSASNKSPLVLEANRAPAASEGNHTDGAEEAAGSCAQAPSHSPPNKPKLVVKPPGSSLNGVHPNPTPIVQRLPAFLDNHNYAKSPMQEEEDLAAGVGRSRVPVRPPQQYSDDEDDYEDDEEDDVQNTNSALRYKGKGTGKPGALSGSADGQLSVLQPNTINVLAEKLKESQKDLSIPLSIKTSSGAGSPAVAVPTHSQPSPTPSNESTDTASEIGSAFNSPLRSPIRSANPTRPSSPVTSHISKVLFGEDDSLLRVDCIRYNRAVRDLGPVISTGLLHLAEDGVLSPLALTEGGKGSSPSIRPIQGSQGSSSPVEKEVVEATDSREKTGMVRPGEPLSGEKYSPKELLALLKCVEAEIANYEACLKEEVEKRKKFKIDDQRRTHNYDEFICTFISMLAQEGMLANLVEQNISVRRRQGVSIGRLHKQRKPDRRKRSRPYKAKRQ
Outline: as §1

EIF3F = EIF3F (UniProt O00303)
Chain of EIF3F (O00303 whole entry): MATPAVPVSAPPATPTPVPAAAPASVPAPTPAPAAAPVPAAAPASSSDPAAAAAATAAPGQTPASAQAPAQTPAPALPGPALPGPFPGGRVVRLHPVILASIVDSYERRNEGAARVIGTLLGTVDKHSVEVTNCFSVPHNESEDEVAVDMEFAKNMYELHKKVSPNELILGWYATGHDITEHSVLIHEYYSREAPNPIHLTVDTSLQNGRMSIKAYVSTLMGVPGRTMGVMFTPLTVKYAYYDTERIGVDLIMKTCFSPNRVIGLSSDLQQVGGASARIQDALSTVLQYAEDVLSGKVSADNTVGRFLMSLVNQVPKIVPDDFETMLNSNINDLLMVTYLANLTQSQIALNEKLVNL
Outline: as §1

EIF3H = EIF3H (UniProt O15372)
Chain of EIF3H (O15372 whole entry): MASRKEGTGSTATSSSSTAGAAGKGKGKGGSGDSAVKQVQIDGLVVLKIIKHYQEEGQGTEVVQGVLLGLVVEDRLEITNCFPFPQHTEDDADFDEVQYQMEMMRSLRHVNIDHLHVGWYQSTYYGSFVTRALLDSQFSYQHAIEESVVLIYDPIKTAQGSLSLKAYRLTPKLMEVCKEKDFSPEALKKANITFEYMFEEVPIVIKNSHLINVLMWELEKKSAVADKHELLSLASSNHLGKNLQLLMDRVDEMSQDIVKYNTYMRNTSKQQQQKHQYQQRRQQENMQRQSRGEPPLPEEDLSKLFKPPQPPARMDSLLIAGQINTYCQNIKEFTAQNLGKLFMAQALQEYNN
Outline: as §1

FAM105A = biological target: T3, FAM105A (UniProt Q9NUU6)
T3 sequence (whole entry): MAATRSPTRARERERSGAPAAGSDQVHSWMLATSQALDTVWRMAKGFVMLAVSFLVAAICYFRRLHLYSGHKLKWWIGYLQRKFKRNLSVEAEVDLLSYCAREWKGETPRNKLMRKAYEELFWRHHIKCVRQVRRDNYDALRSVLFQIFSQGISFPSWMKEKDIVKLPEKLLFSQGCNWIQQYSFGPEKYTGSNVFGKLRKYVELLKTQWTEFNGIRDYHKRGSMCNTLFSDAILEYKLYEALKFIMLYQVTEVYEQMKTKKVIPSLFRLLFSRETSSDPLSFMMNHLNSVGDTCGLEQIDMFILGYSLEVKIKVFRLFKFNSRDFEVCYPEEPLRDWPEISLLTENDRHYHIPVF
Outline: as §1

OTUB1 = OTUB1 (UniProt Q96FW1)
Chain of OTUB1 (Q96FW1 whole entry): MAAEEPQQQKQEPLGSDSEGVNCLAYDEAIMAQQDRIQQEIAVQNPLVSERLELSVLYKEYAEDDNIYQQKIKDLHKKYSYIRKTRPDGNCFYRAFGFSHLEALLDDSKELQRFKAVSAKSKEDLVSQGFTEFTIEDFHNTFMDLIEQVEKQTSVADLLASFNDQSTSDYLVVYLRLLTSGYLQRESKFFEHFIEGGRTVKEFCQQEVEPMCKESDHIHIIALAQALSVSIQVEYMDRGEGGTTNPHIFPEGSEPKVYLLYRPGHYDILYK
Outline: as §1

OTUD4 = biological target: T4, OTUD4 (UniProt Q01804)
T4 sequence (whole entry): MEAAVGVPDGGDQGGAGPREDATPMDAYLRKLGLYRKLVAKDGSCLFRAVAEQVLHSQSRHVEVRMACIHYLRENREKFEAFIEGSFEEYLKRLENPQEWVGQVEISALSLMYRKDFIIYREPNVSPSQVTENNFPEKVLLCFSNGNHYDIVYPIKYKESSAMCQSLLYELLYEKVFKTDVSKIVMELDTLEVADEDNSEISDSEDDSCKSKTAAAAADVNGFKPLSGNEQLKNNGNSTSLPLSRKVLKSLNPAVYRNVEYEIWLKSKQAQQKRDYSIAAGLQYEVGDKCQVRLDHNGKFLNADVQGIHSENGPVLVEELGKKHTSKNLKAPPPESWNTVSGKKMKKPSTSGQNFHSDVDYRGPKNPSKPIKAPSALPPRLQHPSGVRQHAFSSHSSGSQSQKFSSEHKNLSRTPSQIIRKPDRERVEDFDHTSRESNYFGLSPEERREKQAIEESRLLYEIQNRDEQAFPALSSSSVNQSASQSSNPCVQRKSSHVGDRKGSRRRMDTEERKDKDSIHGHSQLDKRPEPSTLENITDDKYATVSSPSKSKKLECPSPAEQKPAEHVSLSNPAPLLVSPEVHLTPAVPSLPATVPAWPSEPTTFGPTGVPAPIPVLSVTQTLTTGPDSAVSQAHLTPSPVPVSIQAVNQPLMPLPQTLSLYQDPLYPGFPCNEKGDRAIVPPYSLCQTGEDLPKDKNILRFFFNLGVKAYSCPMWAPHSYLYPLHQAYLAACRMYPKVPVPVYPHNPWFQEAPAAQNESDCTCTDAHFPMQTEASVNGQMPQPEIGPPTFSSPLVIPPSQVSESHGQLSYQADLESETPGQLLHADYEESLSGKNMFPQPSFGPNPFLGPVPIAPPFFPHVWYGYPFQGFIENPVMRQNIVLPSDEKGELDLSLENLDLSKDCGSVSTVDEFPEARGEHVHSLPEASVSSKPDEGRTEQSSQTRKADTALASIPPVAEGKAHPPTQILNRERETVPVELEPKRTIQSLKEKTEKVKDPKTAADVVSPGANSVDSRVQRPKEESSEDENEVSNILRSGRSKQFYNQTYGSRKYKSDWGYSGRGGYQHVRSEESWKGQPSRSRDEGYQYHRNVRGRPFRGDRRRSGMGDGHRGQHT
Outline: as §1

OTUD5 = biological target: T5, OTUD5 (UniProt Q96G74)
T5 sequence (whole entry): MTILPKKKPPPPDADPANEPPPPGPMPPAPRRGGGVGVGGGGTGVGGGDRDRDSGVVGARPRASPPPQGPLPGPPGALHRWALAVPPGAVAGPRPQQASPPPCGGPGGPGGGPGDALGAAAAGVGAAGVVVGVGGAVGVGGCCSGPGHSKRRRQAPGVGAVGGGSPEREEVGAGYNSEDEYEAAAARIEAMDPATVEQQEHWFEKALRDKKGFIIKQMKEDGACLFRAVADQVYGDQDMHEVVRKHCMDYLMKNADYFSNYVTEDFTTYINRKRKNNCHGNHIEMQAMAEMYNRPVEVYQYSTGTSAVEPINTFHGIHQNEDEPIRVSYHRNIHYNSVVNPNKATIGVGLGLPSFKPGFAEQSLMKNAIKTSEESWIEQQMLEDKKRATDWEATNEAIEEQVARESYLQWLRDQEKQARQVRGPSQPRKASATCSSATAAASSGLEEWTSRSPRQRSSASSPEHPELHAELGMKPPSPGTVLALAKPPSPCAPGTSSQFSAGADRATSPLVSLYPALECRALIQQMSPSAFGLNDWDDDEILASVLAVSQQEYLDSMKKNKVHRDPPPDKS
Outline: as §1

Measured: log2 ratio of Biotin-Ahx-Ub-VS probe labelling

NC(=O)C1CCCN(C(=O)CCl)C1 (centres undefined)
inactive: ALG13 0.0966 | ATXN3 -0.171 | BAP1 -0.437 | EIF3F -0.000958 | EIF3H 0.225 | FAM105A 0.217 | OTUB1 -0.301 | OTUD4 0.0344 | OTUD5 -0.159
